These entries were drawn from the full list.
S2 tox: reduces viability in counter-screen for ATXN expression inhibitors | Potency, µM (top dose mostly 56.7 µM), most hits filed as cytotoxic | S2 cells (HEK-293 line with an ATXN2-luciferase reporter) viability, CellTiter-Fluor protease fluorescence, 24 h | AID 651635 | actives 0.49% (n = 400,000); note: nearly all actives have a fitted effect of over 40% in size
ATXN2 expr inh: ATXN2 expression inhibition | actives 0.72% (n = 360,000) | HEK-293 ATXN2-luciferase reporter, luminescence, 24 h | Potency, µM (top dose mostly 57 µM), hits mostly inhibitors | AID 1745845; note: nearly all actives have a fitted effect of over 55% in size
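qHTS (up to 57 uM final) was run with 24 h compound exposure of reporter cells at 37 °C. Each well was multiplexed: SteadyGlo luminescence measured ATXN2-luciferase expression after a fluorogenic Gly-Phe-AFC viability readout (25 uM final).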
TGFb SMAD3 inh: inhibitors of TGF-b signaling | HepG2 CAGA-GFP TGF-b/SMAD3 reporter, GFP fluorescence, 18 h; TGF-beta stimulated, 500 pg/mL final | Potency, µM (titrated, usually from 46.1 µM), hits mostly inhibitors | actives 1.2% (n = 410,000) | AID 588855; note: nearly all actives have a fitted effect of over 65% in size
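Per well, imaged GFP fluorescence of HEPG2 CAGA-GFP cells gives the signal; cells get compound, then TGF-beta (500 pg/mL final), 18 h at 37 degrees C; %Activity versus -TGF-beta and +DMSO controls.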
HepG2 tox: counter-screen for TGF-b inhibitors: cytotoxicity in HepG2 cells | AID 588856 | HepG2 CAGA-GFP viability, ATP luminescence, 18 h | Potency, µM (highest dose often 46.1 µM), actives largely listed as cytotoxic | actives 0.76% (n = 410,000)
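CellTiter-Glo luminescence gave cytotoxicity after 18 hours at 37 degrees C. The cells were HepG2 CAGA-GFP in 1% FBS DMEM, stimulated with 500 pg/mL TGF-beta after compound addition. %Activity was normalised to no-cell wells (complete cell-killing) and DMSO (no toxicity), and curves were fitted and classified.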
GLP1R inv ag: acts as inverse agonist at human GLP-1 receptor. Potency, µM (titrated, usually from 38.3 µM), actives largely listed as inhibitors. HEK293 GLP-1R CRE-luciferase, luminescence, 24 h; GLP-1R form is constitutively active. actives 1.6% (n = 410,000). P43220. AID 624417; note: nearly all actives have a fitted effect of over 55% in size
Target sequence (P43220 whole entry, looked up): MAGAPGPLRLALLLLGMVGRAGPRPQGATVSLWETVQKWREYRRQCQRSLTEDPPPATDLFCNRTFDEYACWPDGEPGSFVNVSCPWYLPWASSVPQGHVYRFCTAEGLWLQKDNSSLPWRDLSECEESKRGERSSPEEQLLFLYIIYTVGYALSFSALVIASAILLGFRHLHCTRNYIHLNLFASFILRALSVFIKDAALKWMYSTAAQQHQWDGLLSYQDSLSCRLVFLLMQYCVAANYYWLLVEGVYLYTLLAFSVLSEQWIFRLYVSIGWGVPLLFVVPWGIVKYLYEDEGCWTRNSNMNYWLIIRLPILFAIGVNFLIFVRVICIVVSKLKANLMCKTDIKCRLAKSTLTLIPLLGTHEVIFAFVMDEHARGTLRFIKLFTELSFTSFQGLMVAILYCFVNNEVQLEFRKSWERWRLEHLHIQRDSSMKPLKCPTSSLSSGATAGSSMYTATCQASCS
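Inverse agonism was detected as reduced cAMP-driven luciferase luminescence after 24 h compound treatment. The cells were HEK293 clones expressing constitutively active human GLP-1R with the reporter. Reporter-only and GPR119 cell lines served as counterscreen controls.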
GLP1R ag: GLP-1 receptor (human) agonism; P43220; HEK293 GLP-1R CRE-luciferase, luminescence, 4-6 h; cells express a hypersensitive GLP-1R form; Potency, µM (top dose mostly 45.6 µM), usual class: activators; actives 0.007% (n = 380,000); AID 624172
EBOV entry S4 rt: Ebola virus entry blockers, screen 4 ratio channel; shares compounds with ATXN2 expr inh; Ebola pseudovirus entry assay, ratio channel; AC50, µM; actives 79% (n = 170); calls by dose curve
EBOV entry S4 bl: blocks Ebola virus entry, screen 4 blue channel readout; shares compounds with ATXN2 expr inh; Ebola virus entry assay, blue channel fluorescence ratio; Channel: blue; calls only; 170 tested, under 10 active; AID 1117309; call rule not given here
EBOV S4 green: Ebola virus entry blockers, screen 4 green channel; shares compounds with ATXN2 expr inh; calls only; Ebola virus entry reporter assay, green fluorescence channel; Channel: green; AID 1117316; 170 tested, under 10 active; call rule not given here
Calls only; n = inactive; u = inconclusive; x = no result shown; [ ] = remark or other dose. Unless noted, calls come from the whole dose curve; as a rule, active = well fitted curve in the direction sought with a large enough effect; inconclusive = small, poorly fitted or top-dose-only effect, or another doubt; inactive = no such curve, though single readings can be large; an effect the other way counts as inactive or inconclusive.

SMILES | S2 tox | ATXN2 expr inh | TGFb SMAD3 inh | HepG2 tox | GLP1R inv ag | GLP1R ag | others
CN1CCN=C(c2ccccc2)c2cc(Cl)ccc21 | n | x | x | x | x | u
CN1CCN(C(=O)COc2ccc3ccccc3c2)CC1 | n | n | n | n | n | n
CCOC(=O)[C@]12Cc3cc(OC)ccc3[C@H]1N(Cc1ccccc1)C(=O)c1cc(OC)ccc12 | u | n | x | x | u | n
COc1ccc(N2CCN(CCc3ccncc3)CC2)cc1 | u | n | n | n | n | n
CCO[C@H]1O[C@@H]2OC3(C)CC[C@H]4[C@H](C)CC[C@@H]([C@H]1C)[C@@]24OO3 | n | n | x | x | x | x
CCC(C)(C)c1ccc(O)cc1 | n | n | n | n | n | n
Fc1ccc(CNCCc2ccc3c(c2)OCO3)cc1 | x | x | n | n | n | n
CC(=O)c1cccc(NC(=O)CSc2ncc3c(n2)-c2cc(Cl)ccc2N(Cc2ccccc2)S3(=O)=O)c1 | n | n | u | n | n | x
O=C(C1CCCN(S(=O)(=O)c2cccc3nsnc23)C1)N1CCN(c2cccc(Cl)c2)CC1 (configuration not stated) | n | n | u | n | n | n
COc1cccc(-c2nnc3n(Cc4ccccc4Cl)c(=O)c4ccccc4n23)c1O | u | n | n | n | u | x
C[C@H](N)[C@H](O)c1ccc(O)c(O)c1 | u | n | x | x | x | x | EBOV entry S4 rt=n;EBOV entry S4 bl=n;EBOV S4 green=n
O=Cc1cn(Cc2ccccc2[N+](=O)[O-])c2ccccc12 | n | n[11.3 µM] | u | n | u | n
CC(=O)Nc1cccc(-c2ccnc3c2CC(C(=O)NCc2ccco2)O3)c1 (configuration not stated) | n | n | n | n | u | n
CN1CC[C@]23c4c5ccc(O)c4O[C@H]2[C@@H](O)CC[C@H]3[C@H]1C5 | n | n | x | x | x | x
CN(C)c1ccc(N=Nc2ccccc2)cc1 | x | x | n | n | x | x
FC(F)(F)c1ccc2c(c1)N(CCCN1CCN(CCCl)CC1)c1ccccc1S2 | u | u | u | n | u | n
CCCC[N+]1(C)[C@H]2CC(OC(=O)[C@H](CO)c3ccccc3)C[C@H]1[C@H]1O[C@H]12 (some centres not stated) | x | n | x | x | x | x
C#C[C@]1(O)C=C[C@H]2[C@@H]3CCC4=CC(=O)CC[C@@H]4[C@H]3CC[C@@]21CC | n | n | x | x | x | x
COc1cccc(Cn2c(-c3cccs3)noc2=O)c1 | n | n | n | n | n | n
O=C(Nc1ccc(Oc2ccccc2)cc1)c1ccc(F)c(S(=O)(=O)N2CCN(c3cccc(Cl)c3)CC2)c1 | x | x | n | n | u | x
CCCCNC(C)(C)[P+](=O)O | n | x | x | x | x | n
O=C(Oc1ccc([N+](=O)[O-])cc1)N1CCN(Cc2cccc(Oc3ccccc3)c2)CC1 | x | n | x | x | x | x
CC[C@H]1OC(=O)C[C@@H](O)[C@H](C)[C@@H](O[C@@H]2O[C@H](C)[C@@H](O[C@H]3C[C@@](C)(O)[C@@H](O)[C@H](C)O3)[C@H](N(C)C)[C@H]2O)[C@@H](CC=O)C[C@@H](C)C(=O)/C=C/C(C)=C/[C@@H]1CO[C@@H]1O[C@H](C)[C@@H](O)[C@@H](OC)[C@H]1OC | n | n | n | n | n | n
C[C@H]1CC[C@@H]2[C@@H](C)[C@H]3C(C[C@H]4C5CC[C@H]6C[C@@H](O)CC[C@]6(C)C5CC[C@]34C)N2C1 (some centres not stated) | x | x | n | n | x | x
CNC(=O)N1N=C(c2ccc(N)cc2)c2cc3c(cc2CC1C)OCO3 (configuration not stated) | x | n | x | x | x | x
SMILES | S2 tox | ATXN2 expr inh | TGFb SMAD3 inh | HepG2 tox | GLP1R inv ag | GLP1R ag | others
O=C(C[C@@H]1C[C@@H]2c3cc(NS(=O)(=O)c4ccc(F)cc4)ccc3O[C@@H]2[C@H](CO)O1)N1CCc2ccccc2C1 | u | n | n | n | n | n
F/C(COc1ccc2c(c1)[nH]c1ccccc12)=C1/CN2CCC1CC2 | x | x | x | x | x | n
O=C(Cn1c(=O)oc2cc(Cl)ccc21)Nc1cccc(C(F)(F)F)c1 | x | x | u | n | n | x
CCN1CCCC1CNC(=O)C(O)(c1ccccc1)c1ccccc1 (configuration not stated) | n | n | x | x | x | x
O=C(CCl)c1ccc(O)c(O)c1 | x | x | u | n | x | x
C#CC(O)(C=CCl)CC (configuration not stated) | n | n | x | x | x | x
CC(C)c1c(C(=O)NC(c2cccnc2)C(F)(F)F)cnn1-c1nccc(-c2cccs2)n1 (configuration not stated) | n | x | x | x | x | x
CN(C)CCc1c[nH]c2ccccc12 | n | n | x | x | x | n
COC1CCC(OC2CC(C3(C)CCC4(CC(O)C(C)C(C(C)/C=C(\C)C(=O)C(C)CC(C)C(=O)O)O4)O3)OC3(OC(C4OC(O)(CO)C(C)CC4C)CC3C)C2C)OC1C (configuration not stated) | x | u | u | n | n | n
CC(=O)Nc1cnc(-c2ccccc2O)cn1 | n | n | n | n | u | n
CC(C)NCC(O)c1ccc([N+](=O)[O-])cc1 (configuration not stated) | n | n | x | x | x | n

High-throughput results (PubChem)
